The sample as a whole holds a higher share of hits than the screen did.
Sm TGR block – S. mansoni TGR enzyme inhibition; purified TGR, DTNB reduction, TNB absorbance 405 nm; Potency, µM (titrated, usually from 114 µM), for the others: at the highest dose activity change, negative = inhibition, usual class: inhibitors; hit rate 3% among 360,000; AID 485364; further: potency means the concentration at half of the fitted maximal effect; on the % scale 0 is the no-effect control and ±100 the full control effect; nearly all actives have a fitted effect of over 60% in size
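First, TGR (20 nM dispensed) and NADPH were mixed with compound. Second, a 15 min room-temperature incubation followed. Third, further NADPH and then DTNB were added to start the reaction. Finally, TNB absorbance was monitored kinetically.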
Shiga toxin inh – inhibitors of Shiga toxin in Vero cells. AID 2315. hit rate 9.2% among 290,000. Vero cells, Shiga toxin protein synthesis inhibition reporter. inhibition, % at 38.7 µM; in the data active means inhibition mostly above about 28%, no sharp cut-off; inactive means mostly below about 43%; further: 0% is about no effect
TbPYK inhibitor – inhibitors of Trypanosoma brucei pyruvate kinase; Q57TT1; TbPYK enzyme, Kinase-Glo Plus ATP luminescence, 45 min; Potency, µM (titrated, usually from 76.8 µM), inactives show at the highest dose activity, negative = inhibition, most hits filed as inhibitors; hit rate 0.12% among 410,000; further: potency means the concentration at half of the fitted maximal effect; on the % scale 0 is the no-effect control and ±100 the full control effect; nearly all actives have a fitted effect of over 50% in size
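T. brucei PYK with substrate was exposed to pin-transferred compounds across a concentration series, then started with 130 uM ADP (final). After 45 min at room temperature, Kinase-Glo Plus luminescence was read, normalized and curve-fitted.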
CHX counter – counter-screen hit for Shiga toxin inhibitors, cycloheximide | hit rate 12% among 300,000 | max response, % | cell reporter, cycloheximide protein synthesis inhibition counterscreen; in the data active means max response mostly above about 13%, no sharp cut-off; inactive means mostly below about 14%; further: read at 38.3 µM for the half of the compounds with a filed dose; 0% is about no effect
LmPK inhibitor – blocks Leishmania mexicana pyruvate kinase activity. Q27686. purified LmPK, Kinase-Glo ATP luminescence, 1 h. Potency, µM (doses to about 57.5 µM), inactives show top-dose activity change, negative = inhibition, most hits filed as inhibitors. hit rate 0.37% among 290,000; further: potency means the concentration at half of the fitted maximal effect; on the % scale 0 is the no-effect control and ±100 the full control effect
Target sequence (Q27686 whole entry, looked up): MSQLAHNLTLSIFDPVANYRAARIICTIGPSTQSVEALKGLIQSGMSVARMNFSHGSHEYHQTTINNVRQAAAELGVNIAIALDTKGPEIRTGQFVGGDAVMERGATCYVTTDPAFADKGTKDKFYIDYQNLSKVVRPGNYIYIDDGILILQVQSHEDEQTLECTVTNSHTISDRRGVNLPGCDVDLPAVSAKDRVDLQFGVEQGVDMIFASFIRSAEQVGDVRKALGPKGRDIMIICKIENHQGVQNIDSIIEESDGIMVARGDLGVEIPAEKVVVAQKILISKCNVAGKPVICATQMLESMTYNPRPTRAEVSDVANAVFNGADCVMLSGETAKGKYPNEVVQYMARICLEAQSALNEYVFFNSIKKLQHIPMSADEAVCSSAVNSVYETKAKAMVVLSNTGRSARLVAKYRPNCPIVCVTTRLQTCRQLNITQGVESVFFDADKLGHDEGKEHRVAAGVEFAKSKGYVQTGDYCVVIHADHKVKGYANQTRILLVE
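Pyruvate kinase activity monitored as ATP production (luciferase luminescence). Conditions: 0.1 nM enzyme, 0.5 mM PEP, 0.1 mM ADP, 1 h, RT; normalized against uninhibited and no-enzyme wells.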
Giardia FBPA inh – blocks Giardia fructose-bisphosphate aldolase activity | hit rate 0.71% among 290,000 | purified Giardia FBPA | Potency, µM (doses to about 59.6 µM), for inactives: top-dose activity, negative = inhibition, actives largely listed as inhibitors; further: potency means the concentration at half of the fitted maximal effect; on the % scale 0 is the no-effect control and ±100 the full control effect; nearly all actives have a fitted effect of over 55% in size
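40 nM FBPA preincubated 10 min at RT with compound (up to 57.5 uM final), then substrate plus GAPDH/TPI/NAD/arsenate coupling and diaphorase/resazurin added. Fluorescence read after 20 min at RT, 525/598 nm.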
* hit, by the source's call; ? = inconclusive; . = not tested or not shown. Unless noted, the call rests on the fitted dose curve; in most records, active means well fitted curve in the direction sought with a large enough effect; inconclusive means small, poorly fitted or top-dose-only effect, or another doubt; inactive means no such curve, though single readings can be large; an effect the other way counts as inactive or inconclusive.

SMILES	Sm TGR block	Shiga toxin inh	TbPYK inhibitor	CHX counter	LmPK inhibitor	Giardia FBPA inh
Fc1cccc(F)c1/C=N/Nc1ccccn1	2%	95*	3%	50*	-4%	0%
CN(C)c1ccc(C(=O)OCC(=O)N2CCCCCC2)cc1	?	106*	6%	36*	-7%	0%
CCN1CCN(C(c2cccc(OC)c2)c2sc3nc(C)nn3c2O)CC1 (stereo not drawn)	0%	-6	-14%	-4	-1%	-1%
CC(=O)Nc1ccc2c(c1)OCCOCCOc1cc(NC(C)=O)ccc1OCCO2	-5%	-6	-3%	-2	0%	?
CCc1ccc(N(C(=O)c2csnn2)C(C(=O)NC(C)(C)CC)c2ccccn2)cc1 (stereo not drawn)	5%	-13	-8%	9	-1%	-3%
Cn1nc(C(=O)Nc2cccc(C(F)(F)F)c2)c2c1-c1ccccc1S(=O)(=O)C2	3%	.	6%	.	.	.
Oc1ccc(/C=N/Nc2ccccc2)cc1	?	24	-8%	1	2%	-3%
COc1ccc(OC)c(NC(=O)c2nc(SCc3ccccc3F)ncc2Cl)c1	7%	.	-9%	.	.	.
Cc1cccc(OCC(=O)Nc2c(C)ccc3nsnc23)c1C	3%	.	-6%	.	.	.
Cc1ccc(NCCC(=O)c2cccc([N+](=O)[O-])c2)cc1	0.4µM*	19*	-15%	29*	-6%	-1%
Cc1ccc2sc(-c3ccc(NC(=O)CCN4C(=O)c5ccccc5C4=O)cc3)nc2c1	0%	85*	.	50*	1%	6%
OCCNCc1cccc(OCc2ccc(Cl)cc2)c1	.	25	6%	7	1%	-4%
O=C(NCc1cccnc1)C1COc2ccccc2O1 (stereo not drawn)	-4%	-8	2%	-2	-4%	0%
COCCNC(=O)Cn1cnc2c(cnn2-c2ccc(C)cc2)c1=O	89µM*	-2	-13%	-3	-7%	16%
CC(C)(C)NC(=O)Cn1nnc(-c2ccc(OCc3c(F)cccc3Cl)cc2)n1	1%	33	-18%	13*	3%	9%
O=C(CC1CCCCC1)Nc1ccc(-c2ccc3nncn3n2)cc1	12%	-6	-8%	6	-3%	0%
CCCCCC/C=N/Nc1nnc(Cc2ccccc2)c(=O)[nH]1	1%	18	-26%	-4	-4%	-5%
CN(Cc1ccco1)C(=O)CN1C(=O)NC(c2ccccc2)(c2ccccc2)C1=O	35µM*	.	-13%	.	.	.
O=C(Nc1ccccc1)Nc1ccc(Br)c(Cl)c1	1%	72*	5%	42*	1%	-1%
CN(Cc1ccccc1)C(=O)COc1ccccc1Cl	-8%	-5	-4%	5	-11%	-5%
CCn1cc(C(=O)NCCCOC)c(=O)c2cc(S(=O)(=O)N3CCCC3)ccc21	-2%	3	0%	-4	3%	.
CSc1nsc(SCC(=O)Nc2nncs2)n1	5%	16	1%	-5	2%	-3%
CC(C)(C)OC(=O)N1CCC(c2c(C(=O)Nc3ccc4c(c3)OCCO4)cnn2-c2ccc(F)cc2)CC1	4%	.	-8%	.	.	.
Cc1ccc2c(c1)C(=O)CC(c1ccc3c(c1)OCCO3)O2 (stereo not drawn)	1%	64*	-6%	41*	-7%	9%
Cc1ccsc1/C=N/NS(=O)(=O)c1ccc([N+](=O)[O-])cc1	-3%	31	-9%	48*	-5%	-9%
SMILES	Sm TGR block	Shiga toxin inh	TbPYK inhibitor	CHX counter	LmPK inhibitor	Giardia FBPA inh
O=c1c2c3c(sc2nc2n1CCC2)CCCCC3	.	29	-5%	20	1%	0%
COc1cccc(NC2c3ccccc3C(=O)N2Cc2ccco2)c1 (stereo not drawn)	40µM*	-15	-13%	-5	7%	-24%
Cc1ccc(/C=N/NC(=O)c2ccco2)cc1	-2%	37*	-4%	45*	?	-3%
CCc1nn(CC(=O)NCc2ccc(C)cc2)c(=O)c2cc3occc3n12	3%	.	-8%	.	.	.
N#C/C(=C\c1ccc(OCc2ccc(C(=O)O)cc2)cc1)C(=O)N1CCOCC1	4%	179*	-3%	99*	-2%	10%
CCOC(=O)CCSc1n[nH]c(=S)s1	18µM*	6	-28%	-1	23%	?
CC(=O)c1ccccc1Oc1nc(CN2CCOCC2)nc2scc(-c3cccs3)c12	45µM*	-10	6%	8	5%	16%
COc1cc(-c2ccc(-[n+]3nc(-c4ccccc4)nn3-c3ccc([N+](=O)[O-])cc3)c(OC)c2)ccc1-[n+]1nc(-c2ccccc2)nn1-c1ccc([N+](=O)[O-])cc1	.	.	0%	.	.	.
CNC1=C([N+](=O)[O-])CC([N+](=O)[O-])=C(N2CCNCC2)N1C	14µM*	9	-7%	9	4%	-2%
O=C(NCc1ccccc1)c1ccc([N+](=O)[O-])cc1	.	.	2%	.	.	.
Cc1c(C(=O)c2ccccc2)oc2ccc3ccccc3c12	-13%	106*	-2%	51*	1%	5%
C/C=C/C=C\C(=O)Nc1cccc(C2=NOC3(C2)C[C@@H](C(N)=O)N(C(=O)/C(C)=C/C)C3)c1 (stereo partly drawn)	2.5µM*	-5	-17%	-8	-2%	-6%
O=C(COC(=O)c1ccc[nH]c1=O)NCCc1ccc(Cl)cc1Cl	4%	98*	2%	79*	-1%	5%
CCc1ccc(-c2cn3c(n2)SCC3)cc1	-6%	68*	1%	47*	-15%	-2%
CCOC(=O)c1ccc(NC(=O)c2ccccc2C)cc1	-1%	86*	-13%	53*	-13%	-4%
O=C(NCCC(=O)N1CCN(S(=O)(=O)c2ccc(Cl)cc2)CC1)Nc1ccccc1	-9%	.	-7%	.	.	.
CN(C(=O)CCc1nc2ccccc2c(=O)[nH]1)C1CCS(=O)(=O)C1 (stereo not drawn)	0%	.	1%	.	.	.
CC(=O)Nc1ccc2nc(-c3ccncc3)[nH]c2c1	3%	30	-2%	10	4%	-4%
O=C(/C=C/c1ccc2c(c1)OCO2)NCC1CCCO1 (stereo not drawn)	5%	63*	-1%	37*	-7%	-3%
O=C(CCCc1ccc(-c2ccccc2F)cc1)Nc1ccc(O)cc1	.	.	.	.	.	-5%
CC(C)c1cc(=O)n2c(nc3ccccc32)[nH]1	8%	27	-3%	13*	2%	?
CN(Cc1ccon1)C(=O)CC1C(=O)NCCN1Cc1ccc(F)c(F)c1 (stereo not drawn)	?	-7	-4%	5	-3%	.
O=[N+]([O-])/C(=C\Nc1ccc(F)cc1F)S(=O)(=O)c1ccccc1	10µM*	-8	-8%	-1	8%	-5%
N/C(=N\OC(=O)c1cccs1)c1cccc(Br)c1	.	78*	-5%	39*	16µM*	-12%
Cc1ccsc1/C=N/NC(=O)c1ccncc1	-4%	21	0%	8	-2%	-3%
COCC(C)n1c(COc2ccccc2F)nnc1SCC(=O)Nc1oc(C)c2c(C)n[nH]c(=O)c12 (stereo not drawn)	25µM*	.	?	.	.	.
COc1ccc(N(C(=O)c2ccncc2)S(=O)(=O)c2cccs2)cc1	25µM*	-9	1%	-2	-3%	-3%

High-throughput results deposited in PubChem BioAssay by National Center for Advancing Translational Sciences (NCATS).
